Measurements taken from PubChem BioAssay (Tox21).
Values joined by “and” are separate entries in the source; they are usually repeats but may differ in a detail not shown here. Identical values can stand only once. Records with an inconclusive call do not appear. A call without a number means that no potency is given here. A structure can be active in one record and inactive in another. Active and inactive are the calls of the source. Calls follow the shape of the dose curve; as a rule, active = well fitted curve in the direction sought with a large enough effect in the repeat runs; inconclusive = weak or mixed curves; inactive = no such curve, though single readings can be large; an effect the other way counts as inactive or inconclusive.

What was measured:
[1] = A CellTox Green Cytotoxicity Assay to monitor cytotoxicity in HepG2 cells - 0 hour (AID 1224882); also: nearly all actives have a fitted effect of over 35% in size
Method in brief: (§1)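 Using 1536-well format, dye-containing HepG2 suspension was seeded, allowed 5 h at 37 C/5% CO2, dosed by pintool with compounds, positive and negative controls, and imaged for fluorescence across 40 h.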

[2] = A CellTox Green Cytotoxicity Assay to monitor cytotoxicity in HepG2 cells - 32 hour (AID 1224883); also: nearly all actives have a fitted effect of over 50% in size
Method in brief: as §1

[3] = A CellTox Green Cytotoxicity Assay to monitor cytotoxicity in HEK293 cells - 8 hour (AID 1224884); also: nearly all actives have a fitted effect of over 35% in size
Method in brief: (§2)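 Fluorescence intensity, read at 0, 8, 16, 24, 32 and 40 h of compound treatment, reflected dye binding to DNA of dead HEK293 cells; compounds (23 nL, DMSO) were added 5 h after plating cells with reagent.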

[4] = qHTS RealTime-Glo MT Cell Viability Assay in HepG2 cells - 16 hour (AID 1224885); also: nearly all actives have a fitted effect of over 50% in size
Method in brief: (§3)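 Tox21 10K library screened in qHTS format on HepG2 cells carrying RealTime-Glo reagents. Compounds were added after a 5 h preincubation, and the luminescent signal from continuous culture was measured repeatedly during 40 h treatment.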

[5] = qHTS RealTime-Glo MT Cell Viability Assay in HEK293 cells - 24 hour (AID 1224886); also: nearly all actives have a fitted effect of over 50% in size; as to activity change, negative = cytotoxicity: top concentration of the series differs between compounds
Method in brief: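 Luminescence generated by NanoLuc from substrate produced by living HEK293 cells served as the viability signal. Each value reflects the reading at its stated time point during continuous 40 h compound exposure at 37 C.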

[6] = qHTS RealTime-Glo MT Cell Viability Assay in HEK293 cells - 8 hour (AID 1224887); also: nearly all actives have a fitted effect of over 50% in size; as to activity change, negative = cytotoxicity: top concentration of the series differs between compounds
Method in brief: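 Viable HEK293 cells reduce a cell-permeant prosubstrate; the product diffuses out and is consumed by NanoLuc in the medium to give light. Compounds went in after a 5 h incubation and plates were read over the treatment course.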

[7] = A CellTox Green Cytotoxicity Assay to monitor cytotoxicity in HEK293 cells - 16 hour (AID 1224888); also: nearly all actives have a fitted effect of over 35% in size
Method in brief: as §2

[8] = qHTS RealTime-Glo MT Cell Viability Assay in HepG2 cells - 0 hour (AID 1224889); also: nearly all actives have a fitted effect of over 50% in size
Method in brief: as §3

[9] = A CellTox Green Cytotoxicity Assay to monitor cytotoxicity in HepG2 cells - 8 hour (AID 1224890); also: nearly all actives have a fitted effect of over 45% in size
Method in brief: as §1

[10] = qHTS assay to identify small molecule antagonists of the estrogen receptor alpha (ER-alpha) signaling pathway using the BG1 cell line in the presence of 0.1 nM 17-beta-estradiol - cell viability counter screen (AID 1259241); also: nearly all actives have a fitted effect of over 40% in size
Method in brief: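 Estradiol-stimulated (0.1 nM) VM7Luc4E2 cells exposed to compounds 22 hr; viability measured by fluorescence of cleaved CellTiter-Fluor substrate after 30 min.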
Potency is read from the fitted curve at half-maximal effect.

SMILES	Potency [1]	Potency [2]	Potency [3]	Potency [4]	Potency [5]	Potency [6]	Potency [7]	Potency [8]	Potency [9]	Potency [10]	cytotoxicity increase [2]	activity change, negative = cytotoxicity [5]
CC(=O)[C@H]1CC[C@H]2[C@@H]3CC=C4C[C@@H](O)CC[C@]4(C)[C@H]3CC[C@]12C	inactive	inactive	inactive	inactive	inactive	inactive	inactive	inactive	inactive	inactive		
Oc1c(Cl)ccc(Cl)c1Cl	inactive	inactive	inactive	inactive	inactive	inactive	inactive	inactive	inactive	inactive		
CC1(C)C(C=C(Cl)Cl)C1C(=O)OCc1cccc(Oc2ccccc2)c1 (stereo unspecified)	inactive	inactive	inactive	inactive	inactive	inactive	inactive	inactive	inactive	inactive		
O=S1(=O)CCCO1	inactive	inactive	inactive	inactive	inactive	inactive	inactive	inactive	inactive	inactive		
Cc1ccc(N)c([N+](=O)[O-])c1	inactive	inactive	inactive	inactive	inactive	inactive	inactive	inactive	inactive	inactive		
O=[Se](O)O	inactive	24.6 µM (active)	inactive	inactive		inactive	inactive	inactive	inactive	inactive	9.15% [at 15.8 µM] (inactive)	-26.2% [at 15.8 µM] (inactive)
CC(=O)O[C@]1(C(C)=O)CC[C@H]2[C@@H]3C=C(Cl)C4=CC(=O)CC[C@]4(C)[C@H]3CC[C@@]21C	inactive	inactive	inactive	inactive	21.8 µM (active)		inactive	346 nM (active) and 477 nM (active)	inactive	inactive		
CCCCCCC(C)O (stereo unspecified)	inactive	inactive	inactive	inactive	inactive	inactive	inactive	inactive	inactive	inactive		
CC(C)(C)c1cccc(C(C)(C)C)c1O	inactive	inactive	inactive	inactive	24 µM (active) and inactive	47.9 µM (active) and inactive	inactive	inactive	inactive	inactive		
OC[C@H]1O[C@@H]2O[C@H]3[C@H](O)[C@@H](O)[C@@H](O[C@H]4[C@H](O)[C@@H](O)[C@@H](O[C@H]5[C@H](O)[C@@H](O)[C@@H](O[C@H]6[C@H](O)[C@@H](O)[C@@H](O[C@H]7[C@H](O)[C@@H](O)[C@@H](O[C@H]1[C@H](O)[C@H]2O)O[C@@H]7CO)O[C@@H]6CO)O[C@@H]5CO)O[C@@H]4CO)O[C@@H]3CO	inactive	inactive	inactive	inactive	inactive	inactive	inactive	inactive	inactive	inactive		
C[N+](C)(C)CCO	inactive	inactive	inactive	inactive	inactive		inactive	inactive	inactive	inactive		
CCOC(=O)C(C)Oc1ccc(Oc2cnc3cc(Cl)ccc3n2)cc1 (stereo unspecified)	inactive	inactive	inactive	inactive	22.4 µM (active) and 36.4 µM (active)		inactive	inactive	inactive	inactive		
Nc1ccc(O)c(N)c1	inactive	inactive	inactive	inactive	inactive		inactive	inactive	inactive			
C=CN1CCCC1=O	inactive	inactive	inactive	inactive	inactive	inactive	inactive	inactive	inactive	inactive		
CCCCCCCC/C=C\CCCCCCCC(=O)O	inactive	inactive	inactive	inactive	inactive	inactive	inactive	inactive	inactive	inactive		
CN(C)/N=N/c1nc[nH]c1C(N)=O	inactive	inactive	inactive	inactive	inactive	inactive	inactive	inactive	inactive	inactive		
CC(=O)OC(C)C	inactive	inactive	inactive	inactive	inactive	inactive	inactive	inactive	inactive	inactive		
CC(C)=CCO	inactive	inactive	inactive	inactive	inactive	inactive	inactive	inactive	inactive	inactive		
COc1cc([C@H]2Oc3cc([C@H]4Oc5cc(O)cc(O)c5C(=O)[C@@H]4O)ccc3O[C@@H]2CO)ccc1O	inactive and 21.3 µM (active)	inactive and 21.3 µM (active)	inactive and 16.9 µM (active)	inactive	inactive	inactive		inactive	inactive and 23.9 µM (active)	inactive		
CC1(C)OC(=O)NC1=O	inactive	inactive	inactive	inactive	inactive	inactive	inactive	inactive	inactive	inactive		
CC/C=C\C/C=C\C/C=C\CCCCCCCC(=O)O	inactive	inactive	inactive	inactive	inactive		inactive	inactive	inactive	inactive		
COC(=O)c1ccc(C)cc1	inactive	inactive	inactive	inactive	inactive	inactive	inactive	inactive	inactive	inactive		

SMILES	Potency [1]	Potency [2]	Potency [3]	Potency [4]	Potency [5]	Potency [6]	Potency [7]	Potency [8]	Potency [9]	Potency [10]	cytotoxicity increase [2]	activity change, negative = cytotoxicity [5]
O=C(O)c1ccc(O)cc1	inactive	inactive	inactive	inactive	inactive	inactive	inactive	inactive	inactive	inactive		
C=C[Si](OCCOC)(OCCOC)OCCOC	inactive	inactive	inactive	inactive	inactive	inactive	inactive	inactive	inactive	inactive		
CCC(Cc1c(I)cc(I)c(N)c1I)C(=O)O (stereo unspecified)	inactive	inactive	inactive	inactive	inactive		inactive	inactive	inactive	inactive		
CCCCCC=O	inactive	inactive	inactive	inactive	inactive	inactive	inactive	inactive	inactive	inactive		
C=C[C@@]1(C)CC(=O)[C@]2(O)[C@@]3(C)[C@@H](O)CCC(C)(C)[C@@H]3[C@H](O)[C@H](OC(C)=O)[C@@]2(C)O1	inactive	inactive	inactive	inactive	inactive	inactive	inactive	inactive	inactive	inactive		
CCO[Si](CCCNC(N)=O)(OCC)OCC	inactive	inactive	inactive	inactive	inactive	inactive	inactive	inactive	inactive	inactive		
C1COCCN1	inactive	inactive	inactive	inactive	inactive	inactive	inactive	inactive	inactive	inactive		
CN(C)CCCN1c2ccccc2Sc2ccc(Cl)cc21	inactive	24.5 µM (active) and 23.9 µM (active)	54.9 µM (active) and inactive	49 µM (active) and 23.9 µM (active)	24.5 µM (active) and 23.9 µM (active)	30.9 µM (active)	54.9 µM (active) and 26.8 µM (active)		inactive			
Cc1ccc(/C(=C\CN2CCCC2)c2ccccn2)cc1	inactive	inactive	inactive	inactive	inactive	inactive	inactive	inactive	inactive	inactive		
OC[C@@H](O)[C@@H](O[C@@H]1O[C@H](CO)[C@H](O)[C@H](O)[C@H]1O)[C@H](O)[C@@H](O)CO	inactive	inactive	inactive	inactive	inactive		inactive	inactive	inactive	inactive		
c1ccc2c(c1)ccc1cc3c(ccc4ccccc43)cc12	inactive	inactive	inactive	inactive	inactive		inactive	inactive	inactive	inactive		
O=C(O)c1cc(=O)[nH]c(=O)[nH]1	inactive	inactive	inactive	inactive	inactive	inactive	inactive	inactive	inactive	inactive		
C=CCNCC=C	inactive	inactive	inactive	inactive	inactive		inactive	inactive	inactive	inactive		
NC[C@H](O)c1ccc(O)c(O)c1	inactive	inactive	inactive	inactive	inactive		inactive	inactive	inactive	inactive		
CC(=O)Oc1c(C)c(C)c2c(c1C)CC[C@@](C)(CCC[C@H](C)CCC[C@H](C)CCCC(C)C)O2	inactive	inactive	inactive	inactive	inactive	inactive	inactive	inactive	inactive	inactive		
CC(=O)Oc1ccc(C(c2ccc(OC(C)=O)cc2)c2ccccn2)cc1	inactive	inactive	inactive	inactive	inactive	inactive	inactive	inactive	inactive	0.75 µM (active)		
C[C@]12CC[C@@H]3c4ccc(O)cc4CC[C@H]3[C@@H]1CC[C@@H]2O	inactive	43.6 µM (active) and inactive	inactive	inactive	19.5 µM (active)	inactive	inactive	inactive	inactive	inactive		
c1ccc2ncccc2c1	inactive	inactive	inactive		inactive	inactive	inactive	inactive	inactive	inactive		
COCCOCCOCCO	inactive	inactive	inactive	inactive	inactive		inactive	inactive	inactive	inactive		
Cc1ccc([N+](=O)[O-])c(C)c1	inactive	17.4 µM (active) and inactive	inactive	inactive		inactive	inactive	inactive	inactive	inactive		
c1ccc2c(c1)ccc1ncccc12	inactive	inactive	inactive	inactive		inactive	inactive	inactive	inactive	inactive		
CCCOCCO	inactive	inactive	inactive	inactive			inactive	inactive	inactive	inactive		
